# Assay results taken from ChEMBL document CHEMBL3988442, “University of Dundee, Small-Polar-MMV Screening Library” (2021).
# Key:
# [1] = molecular target: T1, Aspartate--tRNA(Asp/Asn) ligase (Mycobacterium tuberculosis (strain ATCC 25618 / H37Rv)) (UniProt P9WFW3); assay: Assay for Asp RNA synthetase-1 from Mycobacterium tuberculosis; assay type: functional; design: scale not given: direction of the effect not stated beside the values; settings: 30 µM; also: in the data most compounds retested in dose-response had high values
# T1 sequence (whole entry): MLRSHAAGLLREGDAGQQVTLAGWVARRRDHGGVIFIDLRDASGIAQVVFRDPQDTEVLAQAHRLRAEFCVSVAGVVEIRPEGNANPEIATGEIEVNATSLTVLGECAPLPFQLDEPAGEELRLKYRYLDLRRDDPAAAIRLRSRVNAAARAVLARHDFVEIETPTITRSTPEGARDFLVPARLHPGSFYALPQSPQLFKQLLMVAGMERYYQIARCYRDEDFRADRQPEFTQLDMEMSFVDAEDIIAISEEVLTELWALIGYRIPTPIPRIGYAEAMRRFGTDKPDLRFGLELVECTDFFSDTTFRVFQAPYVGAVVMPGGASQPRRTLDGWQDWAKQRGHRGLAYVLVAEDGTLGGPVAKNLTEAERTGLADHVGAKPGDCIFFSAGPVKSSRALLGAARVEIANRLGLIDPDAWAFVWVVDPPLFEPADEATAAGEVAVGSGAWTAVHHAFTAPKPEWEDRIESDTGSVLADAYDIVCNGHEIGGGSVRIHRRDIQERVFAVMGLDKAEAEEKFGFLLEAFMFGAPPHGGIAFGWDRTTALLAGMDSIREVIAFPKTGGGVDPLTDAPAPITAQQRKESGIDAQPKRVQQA
# [2] = molecular target: Shiga toxin 2 (Escherichia coli O157:H7) (UniProt P09385+P09386); assay: E. coli 0.157:H7 Shiga Toxin SOP - stx2 screening assay; assay type: functional; design: scale not given: direction of the effect not stated beside the values; settings: 30 µM
Compound,Percent Effect [1] [%],Percent Effect [2] [%]
CNC(=O)[C@H]1C[C@@H]2CN(S(=O)(=O)c3ccccc3)C[C@@H]2N1C,-3.51,-39.6
CCC(CC)c1cc(C(=O)N2CCCC(n3cncn3)C2)on1 (stereo not drawn),-5.51,-2.33
Cc1noc(C)c1CNC(=O)N1CCN(Cc2cscn2)CC1,0.233,1.78
Cc1cc(CN2CCC(c3ccnn3CCO)CC2)no1,-1.46,-16.1
CN(CCc1ccccc1)C1CCCN(Cc2nccn2C)C1 (stereo not drawn),0.357,-0.197
Cc1ccc(CN2C[C@@H]3COC[C@@H](NS(C)(=O)=O)[C@@H]3C2)o1,1.98,-1.23
Cc1cccc(-n2c(C)cc(C(=O)N3CCn4c(C)nnc4C3)c2C)c1,3.51,36.2
CCc1noc(C(C)N2CCN(Cc3ncc(C(C)(C)C)o3)CC2)n1 (stereo not drawn),-1.28,23.4
CCCc1nc(C(=O)N2CCCn3nc(CCC(=O)O)cc3C2)cs1,-2.6,15.5
